# Shown are actives, neighbours in structure and some others; about 4% of the full set was active somewhere.
# GDH-TPI counter – inhibits GDH-TPI coupling enzymes, artifact for Mtb FBA screen; GDH-TPI coupled enzyme counterscreen, NADH absorbance; inhibition, % at 4.8 µM; 1.2% of 360,000 active; in the data active means inhibition above about 30%
# UGM FP inh – inhibitors of M. tuberculosis UDP-galactopyranose mutase | purified UGM, fluorescence polarization probe displacement | inhibition, % at 10 µM | 0.06% of 320,000 active; in the data active means inhibition above about 10%, passing the limit was not always enough; inconclusive means no clear call, values can overlap the other calls
# Rv3671c inh – inhibitors of M. tuberculosis serine protease Rv3671c; AID 2606; 0.048% of 320,000 active; P9WHR9; inhibition, % at 5.96 µM; in the data active means inhibition above about 38%;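 further: extracellular domain of Rv3671c used as enzyme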
# RecA splice inh – blocks M. tuberculosis RecA intein splicing; 0.75% of 290,000 active; inhibition, % (test concentration not listed); cell-free RecA intein splicing, fluorescence; in the data active means inhibition above about 30%; inconclusive means no clear call, values can overlap the other calls
# Mtb bLac sens – beta-lactam sensitization of Mtb H37Rv. inhibition, % at 25 µM. M. tuberculosis H37Rv growth with meropenem, percent inhibition. 0.27% of 330,000 active; call rule not given here;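 further: growth measured after seven days incubation then overnight dye step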
# Mtb FBA inh – inhibitors of M. tuberculosis fructose-bisphosphate aldolase; purified M. tuberculosis FBA, fluorescence read-out; inhibition, % at 1 µM; 2.3% of 360,000 active; in the data active means inhibition above about 27%
# Target sequence (P9WQA3 whole entry, looked up): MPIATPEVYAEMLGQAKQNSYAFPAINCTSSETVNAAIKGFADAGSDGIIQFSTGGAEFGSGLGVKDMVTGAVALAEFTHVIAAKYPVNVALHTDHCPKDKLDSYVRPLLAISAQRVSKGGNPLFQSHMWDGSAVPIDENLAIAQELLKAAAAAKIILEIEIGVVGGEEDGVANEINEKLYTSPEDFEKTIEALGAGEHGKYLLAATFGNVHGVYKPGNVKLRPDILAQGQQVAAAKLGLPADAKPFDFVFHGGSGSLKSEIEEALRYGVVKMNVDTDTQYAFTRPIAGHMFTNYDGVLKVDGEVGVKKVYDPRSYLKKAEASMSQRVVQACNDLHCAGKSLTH
# Numbers stand for hits; i = inactive; ? = inconclusive; nt = no result shown; + = active, no number; ! = a repeat was not active.
SMILES,GDH-TPI counter,UGM FP inh,Rv3671c inh,RecA splice inh,Mtb bLac sens,Mtb FBA inh
CCC(CC)C(=O)Nc1ccc(-c2cn3cccnc3n2)cc1,i,i,i,i,i,+
C=CCn1c(=N)c(C(=O)NCCCOC)cc2c(=O)n3ccccc3nc21,i,i,i,i,i,+
CC1(C(=O)Nc2ccc3c(c2)OCO3)Cc2c(-c3ccc4c(c3)OCO4)ccnc2O1 (centres undefined),i,nt,nt,nt,nt,i
O=[N+]([O-])c1ccc2[nH]c(O)c(N=NC3CS(=O)(=O)CC3O)c2c1 (centres undefined),45,i,i,i,i,i
CC(C)c1ccccc1,i,i,i,nt,i,i
CC1(C)CC(=O)c2sc(NC(=O)CN3CCCCC3)nc2C1,34.4,i,i,i,i,i
COc1ccccc1N1CCc2c(C)nc3c(OC)cccc3c21,46,i,i,i,i,i
O=C(O)c1ccc(N/N=C/c2c(F)cccc2Cl)cc1,38,i,i,i,i,i
CCn1c(O)c(C2=NCCCC2)c2ccccc21,35.8,i,i,i,i,i
Cn1c(=O)c2c(nc(N/N=C3\CCCc4ccccc43)n2Cc2ccc(F)cc2)n(C)c1=O,i,i,i,i,i,i
CN1CCN(c2cc(-c3ccccc3)nc3cc(-c4ccc(F)cc4)nn23)CC1,i,i,i,i,i,i
Cc1cc(C)n(CC(O)COc2ccccc2Br)n1 (centres undefined),i,i,i,i,i,i
CCN(CC(=O)Nc1ccc(NC(C)=O)cc1)C(=O)/C=C/c1ccc(C)o1,35,i,i,nt,i,i
N#CC1=C2Sc3ccccc3N2CCCC1=O,34.3,i,i,i,i,i
CSC(SC)=C(C#N)C(=O)c1ccccc1,i,i,i,i,i,i
Cc1ccc(S(=O)(=O)N[C@@H](Cc2ccccc2)C(=O)N2CCC[C@@H]2C(=O)O)cc1,i,i,i,i,i,i
CNc1nc(N)c([N+](=O)[O-])c(Nc2ccccc2OC)n1,31.9,i,i,i,i,i
CCN1CCN(c2ncnc3c2sc(=S)n3-c2ccccc2)CC1,39,i,i,i,i,i
COc1cccc(C(=O)Nc2cc(-c3cn4cccnc4n3)ccc2C)c1,i,i,i,i,i,+
Cc1ccc(/C=C2\SC(N3CCCCC3)=NC2=O)cc1,32,i,i,i,i,i
COc1ccc(OC)c(/C=C2\SC(N3CCCCC3)=NC2=O)c1,i,i,i,i,i,i
CC1CN(S(=O)(=O)c2ccc(C(=O)Nc3ccc(S(=O)(=O)Nc4nccs4)cc3)cc2)CC(C)O1 (centres undefined),i,i,i,i,i,i
CCOC(=O)c1cc2c(=O)n3ccccc3nc2n(Cc2ccco2)c1=NC(=O)c1cccc(OC)c1,39.0,i,i,i,i,139.3
CC(Oc1ccc2c(-c3ccccc3)cc(=O)oc2c1)C(=O)NCc1ccccn1 (centres undefined),i,i,i,nt,i,i
Cc1[nH]c2c([N+](=O)[O-])cccc2c1C,i,i,i,i,i,i
SMILES,GDH-TPI counter,UGM FP inh,Rv3671c inh,RecA splice inh,Mtb bLac sens,Mtb FBA inh
COc1ccccc1/C=C/C(=O)NCC(=O)N=Nc1c(O)[nH]c2ccccc12,36,i,i,i,i,i
CCOc1ccc(-c2cc(C(=O)O)c3ccccc3n2)cc1,i,i,i,i,i,+
NC(=O)c1nsc(C(=O)N(Cc2ccc(F)cc2)C(C(=O)NCC2CCCO2)c2ccc(O)cc2)c1N (centres undefined),i,nt,nt,i,nt,i
COc1cc(N/N=C/c2ccccc2O)ncn1,47,i,i,i,i,i
CC[n+]1c(/C=C2\C=C(C)CC(C)(C)C2)sc2ccccc21,i,i,i,47,i,i
O=C(CCS(=O)(=O)c1ccccc1F)Nc1ccc(N2CCN(Cc3ccccc3)CC2)cc1,i,i,i,nt,i,i
CCc1nc2c(OCC=C(C)C)cccn2c1N(C)C(=O)c1ccc(OC)cc1,i,nt,nt,nt,nt,i
OCCN=Cc1c(O)[nH]c2ccccc12,i,i,i,i,i,i
COc1ccccc1/C=C/c1ccc2cccc(O)c2n1,i,i,i,i,i,i
Cc1cc2ncc(S(=O)(=O)c3ccccc3)c(N)n2n1,i,i,i,i,i,i
CCOc1ccc2c(c1)c(N=NC(=N)N)c(O)n2C,i,i,i,i,i,i
COc1ccc(OCCNC(=O)/C=C/c2ccc([N+](=O)[O-])cc2)cc1,i,i,i,i,i,i
COc1ccc(CCNc2oc(-c3cccc4ccccc34)nc2P(=O)(OC)OC)cc1OC,i,i,i,i,i,188.2
O=S(Cc1cc(Sc2ccccc2)nc(-c2ccccc2)n1)c1ccccc1 (centres undefined),i,i,i,i,i,i
Cn1c(/C(C#N)=C/Nc2ccccn2)nc2ccccc21,31,i,i,i,i,i
O=C(Nc1nc2ccccc2n1CCN1CCOCC1)c1ccc(COc2ccccc2Br)o1,i,i,i,i,i,i
O=C(CN1C(=O)S/C(=C\c2ccccc2F)C1=O)NC1C=CS(=O)(=O)C1 (centres undefined),31,i,i,i,i,i
CC(C)CC1NC(C(=O)O)Cc2c1[nH]c1ccccc21 (centres undefined),i,i,i,i,i,i
C/C(=C\C=C\c1ccccc1)C(=O)c1c(C)cc(C)[nH]c1=O,47.4,i,i,i,i,i
Nc1nc2c(ncn2[C@@H]2O[C@H](CNCC3=Cc4cc(O)ccc4OC3)[C@@H](O)[C@H]2O)c(=O)[nH]1,nt,nt,nt,nt,nt,i
Cc1cccc(NC(=S)N(Cc2ccco2)C(C)c2cccs2)c1 (centres undefined),i,i,i,i,i,i
CCCCC1=CC2=CC(=O)C(C)(OC(=O)c3cnc4ccccc4n3)C(=O)C2=CO1 (centres undefined),nt,i,i,34,i,nt
Cc1cc(Br)ccc1Nc1nc(N)nc(N)c1N=O,32,nt,nt,nt,nt,i
CC(=O)N1CCN(CCN=Cc2c(O)n(-c3ccc(F)cc3)c(=S)[nH]c2=O)CC1,i,i,i,i,i,i
COCCCN=Cc1c(O)[nH]c(=S)[nH]c1=O,33,i,i,i,i,i
CN(C)/C=C1/OC(=O)C(C#N)=C1c1ccc(Cl)cc1,i,i,i,i,i,i
CCOC(=O)[C@@H]1[C@H]2COc3cc(OC)ccc3[C@H]2N2C(=O)N(c3cccc(Cl)c3)C(=O)[C@]12C,i,i,i,i,i,i
COC(=O)Cn1c(O)c(N=NC(=O)CNC(=O)c2ccncc2)c2ccccc21,37.8,i,i,i,i,i
O=C(/C=C/c1cccc([N+](=O)[O-])c1)c1ccc([N+](=O)[O-])o1,41,i,i,i,i,i
